Cy5 interf NS3h: counter-screen for HCV NS3 helicase inhibitors: fluorescence interference; Cy5-dT15 DNA with NS3h; actives lie on both sides; signal over control mean, under 1 quenches; fluorescence interference ratio at 100 µM; actives 6% (n = 16,000); AID 720488;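 active = compound fluorescence over control fluorescence at most 0.8, a quencher, or at least a set upper limit, an enhancer; inactive = ratio between 0.8 and the set upper limit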
NS3h inh CB: blocks HCV NS3 helicase binding to DNA | NS3h Cy5-dT15 DNA binding, fluorescence polarization | inhibition, % at 100 µM | actives 1.6% (n = 16,000) | AID 687043;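 active = inhibition above the average over every tested compound plus 3 SD, cut at about 40% in these data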
Numbers stand for hits; . = inactive. Compounds with a hit are over-represented: about 6.9% of the library has one in this group of screens.

SMILES	Cy5 interf NS3h	NS3h inh CB
Cc1ccc(NC(=O)C2CC(O)CN2C(=O)Oc2ccccc2)c(C)c1 (stereo not given)	.	.
O=c1cc(-c2ccccc2)nc2cc(-c3cccs3)[nH]n12	.	57.1
CCOc1cccc(C(=O)Nc2cc(NC(=O)c3cccc(OCC)c3)cc(C(=O)O)c2)c1	.	.
CC1CCN(C(=O)c2ccccc2)CC1	0.68	.
CC(=O)Oc1cccc(N2C(=O)c3ccc(C(=O)Nc4cccc(C(=O)NCC(C)C)c4)cc3C2=O)c1	0.73	.
Clc1ccccc1-c1nc(-c2cccnc2)no1	1.2	.
CCOc1ccc(-c2nc3cc(NC(=O)c4cccc([N+](=O)[O-])c4C)ccc3o2)cc1	.	.
O=C(O)c1ccc2c(c1)C(=O)N(c1ccc(-c3nc4cc(N5C(=O)c6ccc(C(=O)O)cc6C5=O)ccc4[nH]3)cc1)C2=O	0.65	.
COc1ccc(-c2nc(NC(=O)c3ccccc3F)sc2-c2ccc([N+](=O)[O-])cc2)cc1	.	.
O=C(COc1cccc2ccccc12)Nc1ccncc1	0.8	.
CCN(CC)c1ccc(NC(=O)c2ccc(I)cc2)cc1	1.3	.
O=C(Nc1ccc(Cl)cn1)c1ccc(-c2ccc([N+](=O)[O-])cc2)o1	.	.
COc1cc(C2C3=C(CC(C)(C)CC3=O)OC3=C2C(=O)CC(C)(C)C3)cc(I)c1O	.	.
COC(=O)c1ccc(C(=O)OC)c(NC(=O)Cc2ccccc2[N+](=O)[O-])c1	0.776	.
O=c1/c(=C/c2ccccc2OS(=O)(=O)c2ccccc2[N+](=O)[O-])sc2nc3ccccc3n12	.	.
Cc1cc(Br)ccc1NC(=O)c1ccc(Cl)c([N+](=O)[O-])c1	.	.
O=C1C(=O)N(Cc2ccc(F)cc2)c2ccc(Br)cc21	.	.
O=C(Nc1ccc(-c2nc3ccccc3o2)c(O)c1)c1cc(I)ccc1Cl	.	.
Cc1cc(Br)ccc1N1C(=O)/C(=C/c2cc(C)n(C)c2C)C(=O)NC1=S	1.2	.
O=S(=O)(Nc1ccc(F)cc1)c1ccc2c(c1)Cc1cc(S(=O)(=O)Nc3ccc(F)cc3)ccc1-2	.	.
COc1ccc(/C=C/C(=O)N2CCC(C)CC2)cc1Br	0.62	.
COC(=O)Cn1cc(/C=C2\C(=O)NC(=O)N(c3cccc(F)c3)C2=O)c2ccccc21	.	.
CC1=NN(c2ccc(C)c(C)c2)C(=O)/C1=C/c1ccc([N+](=O)[O-])o1	0.675	.
O=C(NCCCn1ccnc1)c1cnn2c(C(F)(F)F)cc(-c3ccc(Br)cc3)nc12	.	.
CS(=O)(=O)N(CC(O)Cn1c2ccc(Cl)cc2c2cc(Cl)ccc21)c1ccccc1 (stereo not given)	.	.
SMILES	Cy5 interf NS3h	NS3h inh CB
COc1ccc(/C=C2N=C(/C=C/c3ccccc3)OC/2=O)cc1	0.721	.
CCCOP(=O)(OCCC)C(Nc1ccc(Cl)cc1)c1ccc(Br)cc1 (stereo not given)	.	.
Cc1ccc(CN2CCN(N=Cc3cccc([N+](=O)[O-])c3)CC2)c(C)c1	.	.
COc1ccc(C(=O)c2ccc(OC)cc2)cc1	.	.
COc1ccccc1NC(=O)CSc1nsc(SCC(=O)Nc2ccccc2OC)n1	.	.
COc1ccc(OCC(=O)Nc2cccc(C(C)=O)c2)cc1	.	.
Cc1cc(C)c(N2C(=O)NC(=O)C(=Cc3ccoc3)C2=O)c(C)c1	.	42
Cc1ccc(N2C(=O)CC(N3CCc4ccccc4C3)C2=O)cc1 (stereo not given)	.	.
O=C(O)CN(c1ccccc1)S(=O)(=O)c1ccccc1[N+](=O)[O-]	.	.
COC(=O)COc1ccc(C=C2C(=O)NC(=S)NC2=O)cc1OC	.	.
CCCCOc1ccc(NC(=O)CSc2nnc(-c3cccc(F)c3)n2-c2ccccc2)cc1	.	.
COc1ccc(/C=N\N=C2/S/C(=C\c3ccc(OC)cc3)C(=O)N2c2ccc(O)cc2)cc1	.	.
O=C1CC(S(=O)(=O)O)c2ccccc2/C1=N\O (stereo not given)	.	.
Cc1cc(=O)n2[nH]c(-c3cccs3)cc2n1	.	.
O=C(Cc1ccccc1)NC(c1ccco1)c1ccc2cccnc2c1O (stereo not given)	.	.
Cc1cc(NC(=O)CSc2ccccn2)no1	.	.
C#Cc1cccc(N2C(=O)c3ccc(C(=O)O)cc3C2=O)c1	.	.
O=C(Nc1ccc2oc(-c3ccc(F)cc3Cl)nc2c1)c1ccco1	.	.
O/N=C\c1ccc2c(c1)OCCOCCOc1cc(/C=N/O)ccc1OCCOCCO2	.	.
O=[N+]([O-])c1ccc(CSc2nnc(-c3cccc(F)c3)n2-c2ccccc2)cc1	0.79	.
CCOc1ccccc1NC(=O)c1ccc([N+](=O)[O-])cc1	.	.
O=[N+]([O-])c1ccc(S(=O)(=O)Nc2cc(Cl)cc(Cl)c2)cc1	.	.
COc1cccc(C(=O)Nc2ccc3oc(-c4ccc(F)cc4Cl)nc3c2)c1	.	.
O=C(c1nn2c(C(F)(F)F)cc(-c3ccccc3)nc2c1Cl)N1CCCC1	.	.
Cc1cc(F)ccc1NC(=O)c1ccccc1	.	.
SMILES	Cy5 interf NS3h	NS3h inh CB
CCOC(=O)c1c(NC(=O)Cn2cnc([N+](=O)[O-])n2)sc2c1CCC2	0.572	.
COc1ccc(OC)c(-c2nc(-c3ccccc3)c(-c3cccs3)[nH]2)c1	.	.
COc1cc(C=C2C(=O)NC(=O)NC2=O)ccc1OCCC(C)C	0.8	.
Cc1ccc(N2C(=O)c3ccc(C(=O)Nc4ccc(O)cc4)cc3C2=O)cc1C	.	.
CCCN(CCC)C(=O)c1c(NC(=O)c2cccs2)sc2c1CCCCC2	0.67	.
Cc1cc(OCC(=O)Nc2cccnc2)cc(C)c1Cl	0.8	.
Cc1cc(NC(=O)CSc2nc(-c3ccccc3)cc(-c3ccccc3)n2)no1	.	.
Cc1ccc(-c2cc(C(F)(F)F)n3ncc(C(=O)N(C)Cc4ccccc4)c3n2)cc1	0.61	.
O=C(CC1(O)C(=O)Nc2ccccc21)c1ccco1 (stereo not given)	0.78	.
CCOc1ccc(NC(=O)c2ccc(Cl)c([N+](=O)[O-])c2)cc1	0.73	.
CCC(C)c1ccc(NS(=O)(=O)c2ccc(NC(C)=O)cc2)cc1 (stereo not given)	.	.
Cc1cc(C=C2C(=O)N(C)C(=O)N(C)C2=O)c(C)n1C	.	.
CC(=O)C(C(=O)c1ccccc1)C1(O)C(=O)Nc2ccccc21 (stereo not given)	0.79	.
COc1ccc(N2C(=O)c3ccccc3NC2c2ccccc2F)cc1 (stereo not given)	.	.
O=C(O)c1ccc2c(c1)C(=O)N(c1cccc(C(F)(F)F)c1)C2=O	.	.
Cc1ccc(COc2ccc(C=C3C(=O)NC(=O)NC3=O)cc2Br)cc1	.	.
Cc1ccc2nc(-c3ccc([N+](=O)[O-])cc3)cn2c1	.	.
O=C1NC(=S)S/C1=C/c1ccc(-c2ccc([N+](=O)[O-])cc2Br)o1	.	.
COc1ccc(Oc2c(C(F)(F)F)oc3c(CN4CCCC4)c(O)ccc3c2=O)cc1	.	.
CCC(C)NCC(O)Cn1c2ccc(Cl)cc2c2cc(Cl)ccc21 (stereo not given)	0.773	.
CCC(C(=O)Nc1nc2ccccc2s1)c1ccccc1 (stereo not given)	.	.
Cc1ccc(OCC(=O)Nc2ccc(C)cc2[N+](=O)[O-])cc1	.	.
COc1ccc(CCNC(=O)COc2cccc3ccccc23)cc1	.	.
O=C(c1cc2n(n1)C(C(F)(F)F)CC(c1ccc(Br)cc1)N2)N1CCCC1 (stereo not given)	.	.
COc1ccc(/C=C/C(=O)NCC2CCCO2)cc1Br (stereo not given)	.	.
CCOc1ccc(S(=O)(=O)Nc2c(C)cc(C)cc2C)cc1	.	.
Nn1c(Nc2ccccc2)nc2ccccc21	.	.
